In assay [1] the test system is Wnt5a (protein binding on small-molecule microarray). In words: Wnt5a binders on small-molecule microarray, primary screen, biophysical, 635/667 nm fluorescence (AID 1142).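 Further: fluorescence read at 667 nm with signal to noise per printed feature.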 The following applies: 635 nm fluorescence, higher = more signal.
Assay [2] can be described thus: cell viability in Huh7 cells, primary screen, cytotoxicity control for HCV replication inhibitor project, CellTiter-Glo luminescence, basal, 48 h (AID 1143).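 Further: Huh7 hepatoma cells carrying a hepatitis C replication reporter with no stimulus; test concentration not given here.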 The following applies: Huh7 HCV replicon, higher = more signal, called active from +8 up or from −8 down. On the technique in general: Cellular ATP, detected with luciferase, serves as a proxy for viable cell number.

Assay [3] can be described thus: P. aeruginosa biofilm formation inhibitors, primary screen, PAO1 strain, BacTiter-Glo luminescence, LB-PBS (AID 1144). The following applies: 12 h, higher = more signal.
Assay [4] is described as follows: CREB reporter modulators without forskolin, primary screen, cell-based, PC12, CRE-LacZ reporter, unstimulated (AID 1145). The following applies: no forskolin, luminescence, 4.5 h, higher = more signal, called active from +8 up or from −8 down.
Assay [5] is described as follows: CREB reporter modulators under forskolin, primary screen, cell-based, PC12, CRE-LacZ reporter, forskolin-stimulated (AID 1146).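 Further: PC12 cells with 6xCRE LacZ reporter stimulated by forskolin 10 µM; beta-galactosidase reporter signal reflecting CREB driven transcription.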 The following applies: luminescence, 4.5 h, higher = more signal, called active from +8 up or from −8 down.
In assay [6] the target is Streptavidin (Streptomyces avidinii) (UniProt P22629). In words: streptavidin binders on small-molecule microarray, primary screen, artefact control for SMM compound annotation, biophysical, 635/667 nm fluorescence (AID 1147).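 Further: signal reflects streptavidin binding to arrayed compounds as a control protein.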 The following applies: streptavidin binding, higher = more signal.
Assay [7] in a line: small-molecule binders of probe aInhba, primary screen, biochemical, small-molecule microarray, 635/667 nm fluorescence (AID 1148).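 Further: score merges 667nm spot fluorescence with signal-to-noise for antibody binding to printed compounds.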 The following applies: higher = more signal.
The target of assay [8] is Torsin-1A (Homo sapiens) (UniProt O14656). In words: torsin A binders from cell lysate, primary screen, small-molecule microarray, wild-type, 635/667 nm (AID 1149). The following applies: COS7 hTOR1A-WT lysate, 635 nm fluorescence, higher = more signal.
For assay [9] the target is unchanged. Put plainly: small-molecule binders of mutant TOR1A in lysate, primary screen, cell lysate, small-molecule microarray, COS7 lysate, 635/667 nm fluorescence (AID 1150).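 Further: score pools 667 nm emission and signal to noise measuring lysate protein binding.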 The following applies: COS7 hTOR1A mutant lysate, 635 nm fluorescence, higher = more signal.
Assay [10] relates to Sonic hedgehog protein (Shh). Put plainly: small-molecule binders of Shh protein, primary screen, biochemical, small-molecule microarray, 635/667 nm fluorescence (AID 1151).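 Further: Shh protein binding to compounds spotted on small-molecule microarray slides; score combines spot fluorescence intensity with signal-to-noise across triplicate slides.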 The following applies: small-molecule microarray binding, 635 nm fluorescence; higher = more signal.
Assay [11] in a line: E. coli DRC41 culture turbidity changes, primary screen, E. coli filamentation inducer project, strain DRC41, OD650, 48 h (AID 1152).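 Further: E. coli MC1000 strain DRC41 lacking acrAB efflux pump and sulA.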 The following applies: E. coli DRC41 (acrAB sulA), higher = more signal, called active from +8 up or from −8 down.
A short description of assay [12]: small-molecule binders of probe aLefty1, primary screen, biochemical, small-molecule microarray, 635/667 nm fluorescence (AID 1153).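 Further: score merges spot fluorescence with signal-to-noise ratio from the scanned slide images.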 The following applies: higher = more signal.
Assay [13] in a line: PSAC antagonists in infected red cells, primary screen, cell-based, P. falciparum Indochina, OD700, 1 h (AID 1154). The following applies: P. falciparum Indochina infected RBC osmotic lysis, higher = more signal, called active from +8 up or from −8 down.
Assay [14] can be described thus: PSAC antagonists in infected red cells, primary screen, cell-based, P. falciparum Indochina, OD700, 2 h (AID 1155).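 Further: lysis reports solute entry through the parasite surface anion channel PSAC; channel blockers reduce lysis of infected cells.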 The following applies: P. falciparum Indochina infected erythrocytes, osmotic lysis OD700; higher = more signal, called active from +8 up or from −8 down.
Assay [15] can be described thus: osmotic lysis modulators in infected erythrocytes, primary screen, PSAC antagonist project, cell-based, P. falciparum Indochina, OD700, 3 h (AID 1156). The following applies: higher = more signal, called active from +8 up or from −8 down.
A short description of assay [16]: PSAC antagonists in infected red cells, primary screen, cell-based, P. falciparum Indochina, OD700, 18 h (AID 1157). The following applies: P. falciparum Indochina infected erythrocytes, osmotic lysis OD700, 18 h; higher = more signal, called active from +8 up or from −8 down.
Assay [17] in a line: modulators of S6 phosphorylation in cells, primary screen, cell-based, A549, cytoblot, luminescence, serum-stimulated (AID 1158).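 Further: serum-stimulated A549 lung adenocarcinoma cells; signal is phosphorylated S6 detected by cytoblot immunostaining with HRP secondary.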 The following applies: A549 phospho-S6 cytoblot, 5 h, higher = more signal.
The target of assay [18] is NADPH oxidase 2 (Homo sapiens) (UniProt P04839). Put plainly: NOX2-dependent H2O2 signal modulators, primary screen, NOX inhibitor project, cell-based, HEK293-NOX2, PMA-stimulated, Amplex Red fluorescence (AID 1159). Further: test concentration not given here. The following applies: 45 min, higher = more signal, called active from +8 up or from −8 down.
Assay [19] concerns the target NADPH oxidase 4 (Homo sapiens) (UniProt Q9NPH5). Put plainly: NOX4-dependent H2O2 signal modulators, primary screen, NOX inhibitor project, cell-based, HEK293-NOX4, tetracycline-induced, Amplex Red fluorescence (AID 1160). The following applies: 45 min, higher = more signal, called active from +8 up or from −8 down.
Assay [20] concerns the target NADPH oxidase 5 (Homo sapiens) (UniProt Q96PH1). In words: NOX5-dependent H2O2 signal modulators, primary screen, NOX inhibitor project, cell-based, HEK293-NOX5, Amplex Red fluorescence (AID 1161). The following applies: HEK293-NOX5, ionomycin, 45 min, higher = more signal.

The source made the active and inactive calls. Unless noted, how the calls were made is not given here.

Chain of Streptavidin (Streptomyces avidinii) (P22629 whole entry, looked up): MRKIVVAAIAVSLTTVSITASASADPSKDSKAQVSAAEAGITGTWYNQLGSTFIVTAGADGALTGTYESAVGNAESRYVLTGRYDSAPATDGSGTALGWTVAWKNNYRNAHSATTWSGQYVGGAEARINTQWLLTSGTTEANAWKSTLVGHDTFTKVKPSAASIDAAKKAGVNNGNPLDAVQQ
Chain of Torsin-1A (Homo sapiens) (O14656 whole entry, looked up): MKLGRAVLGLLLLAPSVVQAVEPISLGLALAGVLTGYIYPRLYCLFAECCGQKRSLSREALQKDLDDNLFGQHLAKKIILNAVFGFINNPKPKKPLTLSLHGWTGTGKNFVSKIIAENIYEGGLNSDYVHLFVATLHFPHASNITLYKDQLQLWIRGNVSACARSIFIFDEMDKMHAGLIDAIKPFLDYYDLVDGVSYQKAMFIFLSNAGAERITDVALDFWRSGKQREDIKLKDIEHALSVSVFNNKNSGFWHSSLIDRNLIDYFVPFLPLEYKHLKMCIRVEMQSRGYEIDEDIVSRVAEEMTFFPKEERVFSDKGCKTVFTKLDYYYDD
Chain of NADPH oxidase 5 (Homo sapiens) (Q96PH1 whole entry, looked up): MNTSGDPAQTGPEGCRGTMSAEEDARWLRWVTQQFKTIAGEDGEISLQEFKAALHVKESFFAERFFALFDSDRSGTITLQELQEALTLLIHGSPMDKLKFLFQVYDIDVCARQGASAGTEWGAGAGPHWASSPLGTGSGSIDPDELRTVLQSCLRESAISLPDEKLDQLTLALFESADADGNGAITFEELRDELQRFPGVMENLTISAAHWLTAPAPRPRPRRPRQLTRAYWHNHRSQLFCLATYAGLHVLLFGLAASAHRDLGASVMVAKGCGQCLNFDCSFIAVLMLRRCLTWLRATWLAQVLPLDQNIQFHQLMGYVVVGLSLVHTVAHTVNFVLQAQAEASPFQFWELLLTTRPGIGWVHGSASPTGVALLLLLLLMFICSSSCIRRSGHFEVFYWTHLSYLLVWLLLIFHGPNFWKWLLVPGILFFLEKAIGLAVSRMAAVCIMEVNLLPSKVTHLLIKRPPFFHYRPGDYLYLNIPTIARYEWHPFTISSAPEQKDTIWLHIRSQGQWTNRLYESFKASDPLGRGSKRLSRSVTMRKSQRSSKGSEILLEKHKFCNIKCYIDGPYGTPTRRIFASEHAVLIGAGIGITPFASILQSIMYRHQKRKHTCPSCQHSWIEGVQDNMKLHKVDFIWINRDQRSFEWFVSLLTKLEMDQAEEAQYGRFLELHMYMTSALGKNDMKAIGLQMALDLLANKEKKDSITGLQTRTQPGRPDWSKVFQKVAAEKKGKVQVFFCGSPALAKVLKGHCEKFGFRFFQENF
Chain of NADPH oxidase 4 (Homo sapiens) (Q9NPH5 whole entry, looked up): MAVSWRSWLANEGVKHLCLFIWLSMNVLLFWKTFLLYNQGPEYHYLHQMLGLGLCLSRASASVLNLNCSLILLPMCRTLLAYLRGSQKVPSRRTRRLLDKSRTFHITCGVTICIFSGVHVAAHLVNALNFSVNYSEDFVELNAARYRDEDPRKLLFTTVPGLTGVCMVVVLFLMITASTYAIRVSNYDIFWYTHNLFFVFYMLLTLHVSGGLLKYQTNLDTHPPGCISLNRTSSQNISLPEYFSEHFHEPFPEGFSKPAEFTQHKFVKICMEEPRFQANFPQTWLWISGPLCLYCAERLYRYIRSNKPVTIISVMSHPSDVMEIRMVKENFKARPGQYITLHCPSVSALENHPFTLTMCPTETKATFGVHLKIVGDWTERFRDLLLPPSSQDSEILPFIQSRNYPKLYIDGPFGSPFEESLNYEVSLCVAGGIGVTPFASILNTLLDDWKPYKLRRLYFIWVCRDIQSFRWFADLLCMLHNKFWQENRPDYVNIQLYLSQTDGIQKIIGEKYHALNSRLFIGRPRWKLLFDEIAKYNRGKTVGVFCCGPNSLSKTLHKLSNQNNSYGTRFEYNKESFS
Chain of NADPH oxidase 2 (Homo sapiens) (P04839 whole entry, looked up): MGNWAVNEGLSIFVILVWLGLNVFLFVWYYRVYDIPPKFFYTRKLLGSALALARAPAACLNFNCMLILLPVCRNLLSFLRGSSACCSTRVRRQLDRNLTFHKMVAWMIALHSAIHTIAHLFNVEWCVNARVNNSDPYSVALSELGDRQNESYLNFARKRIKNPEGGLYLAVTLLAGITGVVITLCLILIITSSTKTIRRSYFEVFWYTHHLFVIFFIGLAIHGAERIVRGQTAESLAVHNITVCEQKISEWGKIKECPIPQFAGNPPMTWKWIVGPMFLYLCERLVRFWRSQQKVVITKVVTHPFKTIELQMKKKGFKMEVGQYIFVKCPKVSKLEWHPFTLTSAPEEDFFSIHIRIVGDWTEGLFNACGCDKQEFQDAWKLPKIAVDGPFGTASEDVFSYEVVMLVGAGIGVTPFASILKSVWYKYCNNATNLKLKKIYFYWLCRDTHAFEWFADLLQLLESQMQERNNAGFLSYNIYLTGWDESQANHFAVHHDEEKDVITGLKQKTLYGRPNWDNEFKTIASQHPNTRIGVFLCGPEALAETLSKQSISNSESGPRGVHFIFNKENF

On to `CCC1=C2CN(Cc3ccccc3)[C@@H](C(=O)Cc3ccccc3)C2C=CCC1` (stereo not given in full), for which the composite z-score was -0.245 in assay [1]; 0.0145 in assay [6]; -0.0331 in [7]; -0.645 with Torsin-1A (Homo sapiens) [8]; -0.124 with Torsin-1A (Homo sapiens) [9]; 0.553 in assay [10]. Further, the composite z-score in assay [12] is -0.0984. The z-score in [2] is -3.57 (inactive); in [3] it was 0.0518 (inactive); in assay [4] it was -0.142 (inactive); in [5], 1.73 (inactive); in assay [11], 0.806 (inactive); in assay [13], 0.26 (inactive). Moreover, the z-score in [14] was -1.13 (inactive); in assay [15], 0.564 (inactive); in assay [16], -2 (inactive); in [17] it was 0.492; in [18], -1.12 (inactive); in [19], -1.42 (inactive). This compound yielded a z-score in assay [20] of -0.123.

Regarding `COC(=O)C1=CC(CCCO)=CC(c2ccc(CN3CCCC3)cc2)N(Cc2cccc(OC(F)(F)F)c2)C=C1C(=O)OC` (stereo not given), the composite z-score in assay [1] is -0.0146; in assay [6], 0.644; in assay [7], 0.0769; with Torsin-1A (Homo sapiens) [8], 0.648; with Torsin-1A (Homo sapiens) [9] it was 1.18; in [10], -0.136. The same compound gave a composite z-score in [12] of 0.241. In addition, the z-score is -2.24 (inactive) in assay [2]; 1.23 (inactive) in [3]; -0.554 (inactive) in [4]; -0.727 (inactive) in assay [5]; -0.418 (inactive) in [11]; 0.119 (inactive) in assay [13]. In addition, the z-score in assay [14] was -0.984 (inactive); in assay [15], 0.456 (inactive); in assay [16], -2.27 (inactive); in assay [17] it was 1.38; in assay [18], 0.439 (inactive); in assay [19] it was -0.351 (inactive). The z-score in assay [20] was 0.628.

Take `COc1ccc([Si](C)(C)[C@@H]2[C@@H](CCO)O[C@]3(C(=O)N(Cc4ccccc4)c4ccc(NC(=O)[C@H](C)O)cc43)[C@H]2C)cc1`: the composite z-score in assay [1] came to 0.514; in assay [6] it was 0.753; in [7], 0.108; with Torsin-1A (Homo sapiens) [8] it was 1.05; in the assay with Torsin-1A (Homo sapiens) [9] it was 0.854; in assay [10] it was 1.95. In assay [12], this compound gave a composite z-score of 0.621. The z-score in assay [2] is -7.95 (inactive); in assay [3], -1.07 (inactive); in assay [4] it was 12.2 (active); in [5] it was -0.161 (inactive); in [11] it was 0.573 (inactive); in assay [13], 12.8 (active). The z-score is 2.77 (inactive) in [14]; -0.919 (inactive) in assay [15]; 1.92 (inactive) in assay [16]; 0.402 in [17]; 0.77 (inactive) in assay [18]; 0.452 (inactive) in assay [19]. For the same compound, the z-score in assay [20] stood at 1.8.

In the case of `CC(=O)NCCCC[C@@H]1NC(=O)[C@@H]2C[C@H](C(=O)NCCCCCN)[C@H](c3ccc(O)cc3)N2C1=O`, the composite z-score in assay [1] was determined as 0.66; in assay [6] it was 0.977; in [7], 0.221; in the assay with Torsin-1A (Homo sapiens) [8], 1.14; with Torsin-1A (Homo sapiens) [9], 1.54; in assay [10] it was 1.52. This compound came in with a composite z-score in assay [12] of 0.482. Further, the z-score was -0.224 (inactive) in [2]; 0.268 (inactive) in [3]; 0.285 (inactive) in [4]; -0.389 (inactive) in assay [5]; 2.04 (inactive) in [11]; 1.46 (inactive) in [13]. In addition, the z-score is 0.374 (inactive) in [14]; 0.45 (inactive) in assay [15]; 0.301 (inactive) in assay [16]; 0.856 in [17]; 1.93 (inactive) in assay [18]; 0.0542 (inactive) in assay [19]. Moreover, the z-score in [20] turned out to be 2.86.
